Screening data as filed in PubChem BioAssay.
V-ATPase pH – regulators of yeast V-ATPase proton transport; S. cerevisiae, pHLuorin cytosolic pH fluorescence; response, % at 10 µM; 350,000 tested, 0.37% active; AID 504577; in the data active = response mostly above about 7.3%, no sharp cut-off; inactive = mostly below about 5.4%; also: actives read high
HTR2A ag – agonists of mouse serotonin 5-HT2A receptor (HTR2A). 360,000 tested, 0.66% active. P35363. activation, % at 7.6 µM. CHO-K1 mHTR2A beta-arrestin complementation, luminescence; percent of 30 µM serotonin response. AID 624169;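 active = activation above a run cutoff, the mean activation of all tested compounds plus 3 SD, cut at about 14% in these data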;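 also: 0% = plate median of compound wells and 100% = 30 µM serotonin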
Target sequence (P35363 whole entry, looked up): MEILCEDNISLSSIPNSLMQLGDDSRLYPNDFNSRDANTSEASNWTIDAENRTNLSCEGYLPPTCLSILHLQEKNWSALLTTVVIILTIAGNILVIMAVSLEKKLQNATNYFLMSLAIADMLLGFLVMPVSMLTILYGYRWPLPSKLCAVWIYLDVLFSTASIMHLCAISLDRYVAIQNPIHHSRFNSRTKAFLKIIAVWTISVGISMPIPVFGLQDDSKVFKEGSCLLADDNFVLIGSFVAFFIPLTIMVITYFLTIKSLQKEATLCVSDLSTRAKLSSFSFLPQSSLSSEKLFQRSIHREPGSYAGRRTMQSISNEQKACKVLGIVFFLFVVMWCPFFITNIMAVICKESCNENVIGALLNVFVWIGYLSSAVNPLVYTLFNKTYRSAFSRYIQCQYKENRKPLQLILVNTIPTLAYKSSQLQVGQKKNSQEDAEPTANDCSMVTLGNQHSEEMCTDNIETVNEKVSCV
VLA-4 inh – inhibition in a human VLA-4 binding assay | AID 2557 | inhibition, % (about 7 µM as worked out from the volumes in the protocol) | P13612 | VLA-4 expressing cells, ligand binding flow cytometry | 330,000 tested, 0.2% active; in the data active = inhibition above about 50%
MEX-5 binding – C. elegans MEX-5 TCR-2 RNA binding activity; Q9XUB2; activity score (negative = inhibition of binding), % at 10 µM; MEX-5/FITC-TCR2 RNA binding, fluorescence polarization; active compounds read low; 300,000 tested, 0.38% active;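 active = inhibition past about -25% in most replicates, and total fluorescence under double the plate's negative control median, limit read from the data; inconclusive = replicates evenly split on the limit, or fluorescence at least double controls; inactive = too little inhibition in most replicates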;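 also: 0% = DMSO and -100% = 5 µM competing unlabeled TCR2 RNA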
GASC-1 inh – blocks human GASC-1 demethylase activity; inhibition, % at 2.35 µM; GST-JMJD2C(1-420) H3K9me3 demethylation, DELFIA europium; 330,000 tested, 0.069% active; AID 2099;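 active = more than half of a compound's replicate wells show inhibition beyond 50%, single wells judged on their own value; inconclusive = some, but no more than half, of replicates pass 50% inhibition; inactive = no replicate passes 50% inhibition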;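 also: signal counts dimethyl H3K9 product captured on neutravidin plate; 0% = median of DMSO wells and 100% = 0.3 times that DMSO median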
Granule exo inh – lytic granule exocytosis inhibition | TALL-104 LAMP-1 surface exposure, flow cytometry; cells stimulated with thapsigargin and PMA | inhibition, % at 10 µM | 360,000 tested, 0.66% active | AID 651702;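 active = inhibition above about 55%, limit read from the data; inconclusive = no clear call, values can overlap the other calls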
VATPase regulator – yeast V-ATPase proton transport regulation; shares compounds with V-ATPase pH; S. cerevisiae pHLuorin cytosolic pH; response, % at 10 µM; 980 tested, 2% active; AID 602197; in the data active = response above about 24%;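 also: plate controls were vehicle wells for no effect and positive control wells for full effect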
An asterisk follows results filed as active; ? = inconclusive; . = not tested or not shown. Only some compounds are listed: those with a hit (about 2.2% of all), similar ones and a draw of the others.

SMILES	V-ATPase pH	HTR2A ag	VLA-4 inh	MEX-5 binding	GASC-1 inh	Granule exo inh	VATPase regulator
O=C(Nc1cc(C(F)(F)F)ccc1-n1cncn1)c1ccc(F)cc1Cl	-0.8	8.7	18.4	.	6.1	-4.8	.
CCC1S/C(=N/N=C/c2ccco2)N(Cc2ccccc2)C1=O (centres undefined)	60.0*	-0.7	-5.9	0.6	3.3	-13.5	1.6
Cc1ccc(C2C(C(=O)c3ccco3)=C(O)C(=O)N2c2nnc(C)s2)cc1 (centres undefined)	2.0	-1.0	14.4	-10.8	2.1	1.9	.
CCOC(=O)c1nc2ccccc2c(C)c1C	4.1	-0.6	1.5	0.0	-0.4	-2.9	2.2
O=C(COc1coc(CN2CCCc3ccccc32)cc1=O)Nc1ccc([N+](=O)[O-])cc1	7.4*	0.1	-10.4	-1.5	33.1	-4.0	0.5
O[C@@H]1CN(C2CCN(Cc3ccccc3)CC2)CC[C@H]1N1CCCCCC1	10.6*	5.2	.	.	.	6.3	0.0
COc1ccc(-n2c(C)cc(C(=O)CN3C(=O)NC4(CCCc5sccc54)C3=O)c2C)cc1 (centres undefined)	10.4*	3.5	1.0	3.2	-3.5	6.4	-0.6
Cc1cnnc2c1-c1no[n+]([O-])c1CC2	14.0*	0.7	7.2	-4.1	8.5	-0.4	0.2
Nc1nnc(SCC(=O)Nc2ccc(N3CCOCC3)c(Cl)c2)s1	7.4*	7.7	-1.7	-0.9	-14.9	-2.0	-1.0
CCc1ccc(NC(=S)N2CCCCCCC2)cc1	-0.2	-6.1	-0.5	-0.9	-0.7	-1.6	.
CC1CCC(NC(=O)c2cccn2C)CC1 (centres undefined)	2.0	4.0	.	.	.	-3.5	.
COc1ccccc1C(CC(=O)N1CCCC1)c1ccc2c(c1)OCO2 (centres undefined)	6.8*	1.8	9.7	3.1	5.5	-0.4	-3.5
Cc1onc(-c2ccccc2)c1C(=O)NC1CCCCC1C (centres undefined)	9.2*	-4.4	.	.	.	-5.9	-4.1
NC(=O)c1ccccc1NC(=O)Nc1cccc(Cl)c1	0.6	-2.3	-3.9	1.2	-15.0	-0.5	.
O=C(CNC(=O)c1ccc(-c2ccccc2)cc1)OCc1c(F)cccc1Cl	-1.1	-2.2	13.8	-2.2	-2.9	-1.7	.
CCCN(CCC)Cc1c(C(=O)N/N=C/CCc2ccccc2)nnn1-c1nonc1N	-1.6	5.8	-3.2	1.1	-6.1	7.9	.
COCc1ccc(C(=O)N(C)CC2CCCN(CCc3ccc(OC)cc3)C2)o1 (centres undefined)	0.7	11.4	7.6	0.4	-0.1	-3.0	.
COC(C[C@@H]1O[C@@H]1[C@H](O)COCc1ccccc1)OC	-1.5	6.4	4.8	.	-13.6	-4.9	.
O=C1NC(=O)/C(=C/C(=O)N2CCOCC2)S1	1.8	-1.7	-13.9	1.8	2.8	12.0	.
O=C(CCc1nnc(-c2ccc3c(c2)OCO3)o1)NC(c1cccnc1)C(F)(F)F (centres undefined)	8.6*	0.5	-8.6	-1.5	0.6	-4.3	2.4
COCCCNC(=S)N/N=C/c1ccc(O)cc1	12.9*	-1.8	-27.5	-2.4	-0.8	0.9	0.4
CCn1c(SCC(N)=O)nnc1-c1ccco1	1.8	7.1	-1.7	0.3	-32.7	-1.5	.
Cc1ccc(CNC2=NCCCCC2)n1C	11.4*	-3.3	-15.9	-2.1	1.2	-2.3	-0.1
Cn1nc(C(=O)NNC(=O)c2ccccc2Br)c2ccccc2c1=O	9.5*	5.2	.	.	.	-4.5	4.2
N#Cc1c(-c2ccccc2)c(C#N)c2nc3ccccc3n2c1N	9.1*	7.8	-10.5	1.1	9.7	-1.2	-29.1
Cc1cccc(-n2c(CCn3nc(C)c([N+](=O)[O-])c3C)n[nH]c2=S)c1	-5.5	4.0	3.9	-0.9	18.2	-0.8	.
